Data from PubChem BioAssay (Tox21).
Results filed as inconclusive are left out. The source made the active and inactive calls. Calls follow the shape of the dose curve; as a rule, active = well fitted activation curve with a large enough effect in the repeat runs; inconclusive = weak or mixed curves; inactive = no such curve, though single readings can be large or run the other way.
% is scaled to controls: 0 for no effect and ±100 for the full control effect; potency is read from the fitted curve at half-maximal effect.

Each molecule was assayed against Nuclear receptor subfamily 1 group I member 2 (Homo sapiens) (UniProt O75469) (assay: Human pregnane X receptor (PXR) small molecule agonists, qHTS assay (AID 1346982; also: nearly all actives have a fitted effect of over 35% in size)). Details: PXR-Luc HepG2, CYP3A4 luciferase reporter, 24 h; series mostly up to 92.4 µM; activation: at the top concentration.
Chain of Nuclear receptor subfamily 1 group I member 2 (Homo sapiens) (O75469 whole entry, looked up): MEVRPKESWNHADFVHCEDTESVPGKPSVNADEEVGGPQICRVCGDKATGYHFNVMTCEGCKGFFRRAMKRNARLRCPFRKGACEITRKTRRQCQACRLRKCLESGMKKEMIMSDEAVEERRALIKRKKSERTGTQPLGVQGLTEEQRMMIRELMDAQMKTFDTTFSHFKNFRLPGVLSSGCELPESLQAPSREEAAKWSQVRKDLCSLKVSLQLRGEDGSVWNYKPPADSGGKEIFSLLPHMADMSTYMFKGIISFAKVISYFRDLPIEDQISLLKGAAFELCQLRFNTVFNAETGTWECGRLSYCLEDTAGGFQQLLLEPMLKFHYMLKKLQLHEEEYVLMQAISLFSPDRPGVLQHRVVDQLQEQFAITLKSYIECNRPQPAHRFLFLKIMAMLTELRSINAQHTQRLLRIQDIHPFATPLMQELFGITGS
Summary of the method: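 Agonist mode qHTS: PXR-Luc HepG2 cells plated 5 hr before DMSO-dissolved compounds were pinned in, cultured 24 hr at 37 C, 5% CO2; ONE-Glo luminescence readout.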
For `Nc1ccccc1Nc1ccccc1`, the Potency was 19.4 µM (active). With `O=S(=O)(O)c1cc(Cl)c(Cl)cc1Cl` the “activation” value was 10.3% (inactive). With `C=CC(=O)NC(C)(C)C` the “activation” value was -5.22% (inactive). `C=CC(C)(O)CC/C=C(/C)CCC=C(C)C` (stereo unspecified) was tested, and the Potency was 54.5 µM (active). With `CCCCCO` the “activation” value was 1.95% (inactive). `CC(C)(C)c1cc(C=O)cc(C(C)(C)C)c1O` was tested, and the “activation” value was 2.46% [at 42.5 µM] (inactive). For `CCCCCCCCCCCCCCCCCCCl`, the activation was 17.1% [at 8.39 µM] (inactive). For `O=C(OCCOCCOCCOC(=O)c1ccccc1)c1ccccc1`, the Potency was 27.3 µM (active). With `O=C(O)CCc1nc2ccccc2[nH]1` the “activation” value was -5.81% [at 42.5 µM] (inactive). In the case of `CC(C)C/C=C(\C=O)c1ccccc1`, the Potency is reported as 30.6 µM (active). For `c1ccc(CN(Cc2ccccc2)Cc2ccccc2)cc1`, the Potency was 30.6 µM (active). `C[C@H](CN1CCCC1)C(=O)c1ccc(C(F)(F)F)cc1` was tested, and the Potency was 26.6 µM (active). For `O=C(Cl)c1ccc(F)c(Cl)c1`, the “activation” value was 22.6% (inactive). `C[C@]12CCC(=O)C=C1[C@@H]1C[C@@H]1[C@H]1[C@@H]3[C@@H]4C[C@@H]4[C@@]4(CCC(=O)O4)[C@@]3(C)CC[C@@H]12` was tested, and the “activation” value was 4.21% [at 42.5 µM] (inactive). For `O=C1OC(=O)C2CC=CCC12` (stereo unspecified), the “activation” value was 3.31% (inactive). In the case of `CC(C)Oc1ccccc1O`, the “activation” value is reported as 0.823% (inactive). With `c1ccc(-c2ccc(-c3ccccc3)cc2)cc1` the Potency was 1.77 µM (active). With `CC(C)=CCCC(C)C=O` (stereo unspecified) the “activation” value was 5.19% (inactive). In the case of `O=C(O)c1ccc2c(c1)nc(C(=O)NC1CCN(C3CC3)CC1)n2Cc1cc(-c2ccc(Cl)s2)on1`, the activation is reported as -32.3% [at 19 µM] (inactive). `O=C(O)c1ccc2cc(O)ccc2c1` was tested, and the “activation” value was 22.5% (inactive). For `O=C1c2ccccc2C(=O)C1c1ccc2cc(S(=O)(=O)O)cc(S(=O)(=O)O)c2n1`, the “activation” value was -3.79% (inactive).
